# Compounds without any hit were thinned out: in the full panel of roughly 83,000, 20% have a hit.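 Results are percent growth after 48 hours of single-concentration exposure. 100 means growth as in untreated cells, lower positive values show inhibition; negative values down to -100 show cell death.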 Values without a mark were called inactive. Calls of active or inactive are those of the source. The calls were made as follows: active = growth percent below 10; inactive = the rest.
# System: HL-60(TB) leukemia
# Test: NCI-60 one-dose screen, 48 h (100 = growth as untreated, 0 = no growth, -100 = all killed)
# Conditions: 10 µM unless noted
row,Compound,growth
1,Nc1ncnc2c1N=C(c1ccc([N+](=O)[O-])cc1)CC(c1ccc3c(c1)OCO3)N2 (stereo not given),105%
2,COc1cccc(OC)c1C(=O)N[C@@H]1C(=O)N2[C@@H]1SC(C)(C)[C@@H]2C(=O)O,94.3%
3,CC(C)(C)c1ccc(C(=O)N/N=C/c2ccc(O)cc2O)cc1,5.19% (active)
4,c1ccc([P+](c2ccccc2)(c2ccccc2)c2ccc3c4ccc([P+](c5ccccc5)(c5ccccc5)c5ccccc5)c5cccc(c6cccc2c63)c54)cc1,11.2%
5,CCn1c2ccc(N(C)C)cc2c2cc(N(C)C)ccc21,66.1%
6,COc1ccc(C(=O)NCCNc2nccc(-c3c(-c4ccc(F)cc4)nc4sccn34)n2)cc1,88.9%
7,COc1cc(/C=C/c2cc(/C=C/c3ccc(O)c(OC)c3)n(-c3ccccc3)n2)ccc1O,-42.2% (active)
8,O=[N+]([O-])c1ccc(/C=C/C=C/c2ccccc2)c(Cl)c1,91.9%
9,COc1ccc(/C=N/c2cc(C(C)(C)C)nn2-c2ccccc2)cc1,88.3%
10,CCc1ccc2c(c1)N(CCO)C1=C(C(=O)OC1)C2c1cc(OC)c(OC)c(OC)c1 (stereo not given),-26.4% (active)
11,CCCCC(CCc1ccccn1)C(=O)c1ccccc1 (stereo not given),110%
12,CC(C)=CCC[C@](C)(O)C1CC[C@]2(C)[C@@H]1CC[C@@H]1[C@@]3(C)CC/C(=N\OCCC#N)C(C)(C)[C@@H]3CC[C@]12C (stereo not given in full),69.3%
13,Cc1nn(-c2ccccc2)c(Cl)c1/C=C(/NC(=O)c1ccccc1)c1nc2ccccc2[nH]1,85.5%
14,COc1ccc(N=Nc2nccs2)c(O)c1,-32.2% (active)
15,O=C(N/N=C/c1ccc(Cl)cc1)c1[nH]c2ccc(Cl)cc2c1-c1ccccc1,13%
16,Cc1cccc(C)c1NC(=O)Nc1ccccc1,104%
17,C[C@]12CCc3c(ccc4cc(O)ccc34)[C@@H]1C[C@H](O)[C@@H]2O,132%
18,COc1ccc(-c2nc(C#N)c(NCC(c3ccco3)N3CCCC3)o2)cc1 (stereo not given),-14.1% (active)
19,COc1ccc(C2c3ccc4ccccc4c3Oc3ncnc(N)c32)cc1 (stereo not given),89%
20,O=C(N/N=C/c1ccc(Cl)cc1)c1ccc(Cc2n[nH]c(=O)c3cccnc23)cc1,100%

row,Compound,growth
1,N=C(N)c1ccc(-c2ccc(-c3cc(Cl)cc(Cl)c3)s2)nc1,-7.02% (active)
2,CN1c2ccccc2[C@]2(Cc3ccccc3)Cc3ccccc3N[C@H]12,94.7%
3,[2H]c1cc2c(c([2H])c1F)/C(=C/c1[nH]c(C)c(C(=O)NCCN(CC)CC)c1C)C(=O)N2,4.9% (active)
4,O=C1c2ccccc2C(=O)N1CCCCNc1ccccc1,5.16% (active)
5,C=C1SC(=Nc2ccccc2Cl)N(C(=O)c2sc3ccccc3c2Cl)C1(C)C,1.29% (active)
6,COc1cc(Nc2cc(C)nc(N3CCN(c4ccnc5cc(Cl)ccc45)CC3)n2)cc(OC)c1,-6.44% (active)
7,COc1ccc(Br)c(C=O)c1,-16.3% (active)
8,COc1ccc(/C=C2\SC(=O)N(Cc3cc(=O)oc4ccc(OC)cc34)C2=O)cc1,90.9%
9,Nc1c(C(=O)Nc2ccncc2)sc2nc3c(cc12)CCCCCCCC3,-54.9% (active)
10,CC1CCCCC[N+]12CCCC2 (stereo not given),102%
11,COc1cccc(/C=C2\COc3ccc(-c4ccccc4)cc3C2=O)c1,-47% (active)
12,O=C(Nc1cnc(Nc2ccc(N3CCOCC3)nc2)nc1Oc1ccc(C(F)(F)F)cc1)c1ccncc1,98.6%
13,NC1[C@H](c2c[nH]c3ccccc23)c2c([nH]c3ccccc23)[C@H]1c1c[nH]c2ccccc12 (stereo not given in full),119%
14,O=c1cc(C(F)(F)F)c2cc(-c3cc4ccccc4c(=O)o3)c(O)cc2o1,38.3%
15,Clc1ccc(C2=Nn3c(nnc3-c3cc(Cl)cc(Cl)c3Cl)SC2)cc1,-15% (active)
16,O=Cc1ccc2nc(C(Cl)(Cl)Cl)ccc2c1,104%
17,COc1ccc(-c2cc(/C=C/C(=O)c3ccc(OC)c(OC)c3)[nH]n2)cc1,-43.7% (active)
18,CC(=O)/C(=C\c1ccc(Cl)cc1)c1ccccc1,-16.2% (active)
19,OCc1cnccc1NCCCOc1ccccc1,89.4%
20,O=C1/C(=C/C(Cl)=C/c2ccccc2)SC(=S)N1CCc1ccc(O)cc1,-7.15% (active)

# Reference: PubChem BioAssay (NCI)
